In PubChem BioAssay AID493169 (National Center for Advancing Translational Sciences (NCATS), 2011):
Records with an inconclusive call do not appear. Entries that show only a call come without a potency. Active and inactive are the calls of the source. Calls come from the whole dose curve; as a rule, active = well fitted inhibition curve with a large enough effect; inconclusive = small, poorly fitted or top-dose-only effect; inactive = flat fitted curve, though single readings scatter.

Assay: CHOP2 Reporter Counterscreen Assay for Inhibitors of Ubiquitin-specific Protease USP2a;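 note: activated enterokinase alone at 50 pM in a cell-free format rather than USP2a or CHOP2; nearly all actives have a fitted effect of over 55% in size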
Details: purified enterokinase, fluorogenic substrate, 485/531 nm; series mostly up to 38.3 µM
How it was run: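 Cell-free counterscreen with pre-activated enterokinase alone (50 pM final) in 20mM Tris-HCl pH 8.0, 2mM CaCl2, 2mM beta-mercaptoethanol, 0.05% CHAPS; compound preincubation 30 min RT, reporter substrate 25nM final, fluorescence read after 10 min (Ex 485/Em 531).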
Potency is the fitted concentration of half-maximal effect.

Structure (SMILES)	Potency
O=C(CC(C(=O)O)C1CCCO1)NCCc1ccc2c(c1)OCO2 (stereo not given)	inactive
O=C(NNC(=O)c1cc2ccccc2cc1O)Nc1ccccc1F	inactive
CC(=O)c1c(N2CCCC2)[nH]c(-c2ccccc2)nc1=S	inactive
CC(C)(C)C1CCC2(CC1)Nc1cccc3cccc(c13)N2	inactive
O/N=C/c1ccccc1OCc1ccccc1F	inactive
CC(=O)c1ccc(Nc2ncnc3c2oc2ccccc23)cc1	inactive
O=C1Nc2ccc(S(=O)(=O)N3CCCCCC3)c3cccc1c23	inactive
COc1ccc(/C=C\C(=O)O[C@@H]2C(O)C(O[C@@H]3OC(C)[C@H](O[C@@H]4OCC(O[C@H]5O[C@H](CO)[C@@H](O)C(O)C5O)C(O)C4O)C(O)C3O)[C@H](OC(=O)[C@]34CCC(C)(C)C[C@@H]3C3=CCC5[C@@]6(C)CC(O)C(O[C@@H]7OC(CO)C(O)[C@H](O)[C@H]7O)[C@@](C)(C(=O)O)C6CC[C@@]5(C)[C@]3(CO)CC4)O[C@H]2C)cc1 (stereo not given in full)	inactive
O=C(Nc1ccc(Nc2ccncc2)cc1)c1ccc(Nc2ccnc3ccc([N+](=O)[O-])cc23)cc1	3.55 µM (active)
COC(=O)c1ccc(CSc2ncnc3ccccc23)o1	inactive
Cc1ccc(C(=O)Nc2nnc(CC(=O)N/N=C/c3ccc(O)c(O)c3)s2)cc1	2.82 µM (active)
CN(C)CCOCCP(=O)(c1ccccc1)c1ccccc1	inactive
Cc1ccc(Cn2nnc3c(=O)[nH]c(C4CCN(S(=O)(=O)Cc5ccccc5)CC4)nc32)cc1	inactive
O=C(C[n+]1cccc(C(=O)N/N=C/c2ccc(Br)cc2)c1)c1ccccc1	inactive
Nc1c(C(=O)Nc2ccc(Cl)cc2)oc2ccccc12	inactive
COc1ccc(-n2c(=S)[nH]c3cc(C(=O)Nc4cc(OC)c(OC)c(OC)c4)ccc3c2=O)c(OC)c1	inactive
CC(=O)c1ccc2c(c1)C1C=CCC1C(C(=O)O)N2 (stereo not given)	11.2 µM (active)
O=C(COC(=O)c1ccc(NS(=O)(=O)c2cccs2)cc1)Nc1nc2c(F)c(F)c(F)cc2s1	10 µM (active)
Cn1c(SCc2nc3ccccc3s2)nnc1-c1cccs1	inactive
COCCCNC(=O)C1CCN(c2nc(C)cc(C)n2)CC1	inactive

Structure (SMILES)	Potency
Cc1cc(/C=C2\C(=N)N3N=C(c4ccco4)SC3=NC2=O)c(C)n1Cc1ccccc1	7.08 µM (active)
Cc1cc(SCC(=O)Nc2ccccc2)nc(C)n1	inactive
CCOC(=O)CCCNC(=O)COC(=O)c1cccc(C)c1O	inactive
COC(=O)c1[nH]c(=O)c2ccccc2c1OCc1ccccc1	inactive
Cc1ccc(C(=O)NCCNS(=O)(=O)c2ccccc2)cc1	inactive
CC(C)(C)[C@H]1COC(=O)[C@@H](Cc2ccc(F)cc2)C/C=C\C[C@@H](CC(=O)N[C@@H](CO)Cc2ccccc2)C(=O)N1	inactive
CC(C)C(C(=O)O)N1C(=O)/C(=C/C=C/c2ccco2)SC1=S (stereo not given)	2 µM (active)
Cc1ccccc1OCCn1nc(C(=O)O)c2ccccc2c1=O	inactive
CC1=C(C(=O)OC(C)C)C(C)C(C(=O)OC(C)C)=C(C)N1	inactive
Cn1c(C(=O)N2CCN(Cc3ccc4c(c3)OCO4)CC2)cc2sccc21	inactive
COc1ccc2[nH]c(=O)c(CN(C3CCCCC3)C(c3nnnn3Cc3ccco3)C(C)C)cc2c1 (stereo not given)	10 µM (active)
CCc1cc2cccc(C)c2nc1SCC(=O)N1CCN(C(=O)c2ccco2)CC1	inactive
COC(=O)C1CCN(C(=O)COC(=O)CC(NC(N)=O)c2ccc(Cl)cc2)CC1 (stereo not given)	inactive
O=C(Nc1nnc(-c2cccs2)o1)c1cccc(Oc2ccccc2)c1	inactive
Cc1cccc2c1N(CCCOc1ccc(C(C)(C)C)cc1)C(=O)C2=O	inactive
CCn1cc(C(=O)N2CCOCC2)c(=O)c2cc(S(=O)(=O)N(C)C)ccc21	inactive
O=C(Nn1c(SCc2ccc([N+](=O)[O-])cc2)nc2ccccc2c1=O)c1ccc(F)cc1	inactive
COC(=O)c1nnn(-c2nonc2N)c1CSc1ccccn1	inactive
CCOC(=O)c1c(-c2ccc(C)o2)csc1NC(=O)COC(=O)c1ccc(NC(N)=O)cc1	inactive
Cn1c(=O)c(C(=O)Nc2ncccc2O)c(O)c2ccccc21	10 µM (active)
